Compounds without any hit were thinned out: in the full panel of roughly 79,000, 15% have a hit. The source made the active and inactive calls. Rule as the data show it: active = growth inhibition above about 70%; inactive = the rest.
How the values were obtained:
[1] = NCI Yeast Anticancer Drug Screen. Data for the rad52 strain (AID 147);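 also: 0% = growth of vehicle-treated control cultures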; conditions: S. cerevisiae rad52 mutant growth inhibition, hits give high values
How it was run: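 Compounds are applied to a genetically defined yeast strain lacking normal DNA damage repair, and inhibition of growth is expressed relative to cultures given vehicle only.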

[2] = NCI Yeast Anticancer Drug Screen. Data for the wt1 strain (AID 149);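 also: 0% = growth of vehicle-treated wt1 cultures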; conditions: S. cerevisiae wt1 strain (SPY 50644) growth inhibition, hits give high values
How it was run: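 Readout: yeast growth inhibition, normalised to vehicle controls, in the wt1 strain exposed to test compounds.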

[3] = NCI Yeast Anticancer Drug Screen. Data for the rad50EPP+ strain (AID 151);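 also: 0% = growth of vehicle-treated control cultures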; conditions: S. cerevisiae rad50 mutant strain, hits give high values
How it was run: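 Compounds were applied to the rad50EPP+ yeast strain, which bears a defined DNA repair alteration, and growth inhibition was determined relative to vehicle-treated cultures.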

[4] = NCI Yeast Anticancer Drug Screen. Data for the mgt1 strain (AID 153); conditions: S. cerevisiae mgt1 mutant growth inhibition, hits give high values
How it was run: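 Strain: mgt1 yeast, one of a set carrying defined DNA damage repair or cell cycle control alterations. Compound-treated growth compared with vehicle.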

[5] = NCI Yeast Anticancer Drug Screen. Data for the rad50 strain (AID 155);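 also: 0% = growth of vehicle-only cultures of the same strain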; conditions: S. cerevisiae rad50 strain growth inhibition, hits give high values
How it was run: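 Compounds were tested on a yeast strain with an engineered DNA damage repair alteration; the reported value is growth inhibition normalised to vehicle treatment.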

[6] = NCI Yeast Anticancer Drug Screen. Data for the mec2-1 strain (AID 157); conditions: S. cerevisiae mec2-1 strain, hits give high values
How it was run: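 Strain: mec2-1 (DNA repair/cell cycle alteration). Compound exposure, then growth measured; inhibition expressed relative to vehicle.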

[7] = NCI Yeast Anticancer Drug Screen. Data for the rad14 strain (AID 159);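 also: 0% = growth of vehicle-treated control cultures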; conditions: S. cerevisiae rad14 strain growth inhibition, hits give high values
How it was run: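 Compound-treated yeast with a defined DNA-repair lesion; growth inhibition normalised to vehicle-treated cultures.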

[8] = NCI Yeast Anticancer Drug Screen. Data for the sgs1 mgt1 strain (AID 161);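 also: 0% = growth of cultures given vehicle only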; conditions: S. cerevisiae sgs1 mgt1 strain, hits give high values
How it was run: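 Test agents were incubated with a DNA-repair-mutant yeast strain. Growth was then read and compared against vehicle-treated controls.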

[9] = NCI Yeast Anticancer Drug Screen. Data for the CLN2oe strain (AID 163);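 also: 0% = growth of vehicle-only control cultures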; conditions: S. cerevisiae CLN2oe strain, hits give high values
How it was run: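 Growth of a genetically modified yeast strain is measured after compound exposure and compared with cultures given vehicle alone.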

[10] = NCI Yeast Anticancer Drug Screen. Data for the cln2 rad14 strain (AID 165);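 also: 0% = growth equal to vehicle treated cultures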; conditions: S. cerevisiae cln2 rad14 strain, hits give high values
How it was run: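 Compounds are applied to the cln2 rad14 yeast strain, and growth is then compared with that of vehicle-treated cultures to give inhibition.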

[11] = NCI Yeast Anticancer Drug Screen. Data for the bub3 strain (AID 167); conditions: S. cerevisiae bub3 mutant strain, hits give high values
How it was run: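 Growth of a checkpoint-deficient yeast mutant is measured after compound exposure. Values represent inhibition relative to vehicle.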

[12] = NCI Yeast Anticancer Drug Screen. Data for the wt2 strain (AID 169);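 also: 0% = growth of vehicle-treated yeast cultures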; conditions: S. cerevisiae wt2 strain growth inhibition, hits give high values
How it was run: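 This strain belongs to a panel of yeast strains with defined genetic alterations in DNA damage repair or cell cycle control. Compounds are applied, and growth inhibition is measured against vehicle-treated cultures.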

[13] = NCI Yeast Anticancer Drug Screen. Data for the sgs1 strain (AID 173);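 also: 0% = growth of vehicle-only control cultures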; conditions: S. cerevisiae sgs1 mutant, hits give high values
How it was run: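 Growth of a yeast strain bearing a defined genetic alteration is measured after compound treatment. Inhibition is expressed relative to vehicle-only controls.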

[14] = NCI Yeast Anticancer Drug Screen. Data for the mlh1 rad18 strain (AID 175); conditions: S. cerevisiae mlh1 rad18 strain growth inhibition, hits give high values
How it was run: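 Read-out is yeast growth inhibition, calculated against vehicle-only controls. The compound was applied to a strain engineered with DNA damage repair alterations.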

[15] = at 5.0 µM (retest, dose inferred, filed as 0.5)
[16] = at 50.0 µM (retest, dose inferred, filed as 5.0)

Measured: growth inhibition

Cc1ccc2nc3sc(=O)sc3nc2c1
active: [1]; at 11.0 µM 99% | [1]; at 33.0 µM 98% | [1]; at 100.0 µM 96% | [2]; at 11.0 µM 88% | [2]; at 33.0 µM 98% | [2]; at 100.0 µM 97% | [3]; at 11.0 µM 79% | [3]; at 33.0 µM 96% | [3]; at 100.0 µM 95% | [4]; at 11.0 µM 96% | [4]; at 33.0 µM 98% | [4]; at 100.0 µM 98% | [5]; at 11.0 µM 96% | [5]; at 33.0 µM 97% | [5]; [16] 92% | [5]; at 50.0 µM 97% | [5]; at 100.0 µM 96% | [6]; at 11.0 µM 98% | [6]; at 33.0 µM 98% | [6]; [16] 97% | [6]; at 50.0 µM 93.8% | [6]; at 100.0 µM 97% | [7]; at 11.0 µM 99% | [7]; at 33.0 µM 98% | [7]; at 100.0 µM 97% | [8]; [16] 94% | [8]; at 50.0 µM 98.1% | [9]; at 33.0 µM 94% | [9]; at 100.0 µM 97% | [10]; [16] 89% | [10]; at 50.0 µM 92% | [11]; at 33.0 µM 97% | [11]; [16] 91% | [11]; at 50.0 µM 97% | [11]; at 100.0 µM 95% | [12]; at 11.0 µM 95% | [12]; at 33.0 µM 98% | [12]; at 100.0 µM 97% | [13]; at 11.0 µM 97% | [13]; at 33.0 µM 97% | [13]; at 100.0 µM 96% | [14]; [16] 91% | [14]; at 50.0 µM 96.2%
inactive: [1]; at 1.2 µM 48% | [1]; at 3.7 µM 66% | [2]; at 1.2 µM -2% | [2]; at 3.7 µM 22% | [3]; at 1.2 µM 26% | [3]; at 3.7 µM 49% | [4]; at 1.2 µM 22% | [4]; at 3.7 µM 40% | [5]; at 1.2 µM 13% | [5]; at 3.7 µM 27% | [5]; [15] 27% | [6]; at 1.2 µM 16% | [6]; at 3.7 µM 37% | [6]; [15] -7% | [7]; at 1.2 µM 14% | [7]; at 3.7 µM 33% | [8]; [15] 13% | [9]; at 1.2 µM -15% | [9]; at 3.7 µM 7% | [9]; at 11.0 µM 37% | [10]; [15] 30% | [11]; at 1.2 µM -2% | [11]; at 3.7 µM 14% | [11]; [15] 59% | [11]; at 11.0 µM 52% | [12]; at 1.2 µM 11% | [12]; at 3.7 µM 34% | [13]; at 1.2 µM 42% | [13]; at 3.7 µM 68% | [14]; [15] 38%

From PubChem BioAssay (NCI)
